From PubChem BioAssay
Records with an inconclusive call do not appear. Calls of active or inactive are those of the source. Unless noted, cut-off not given; nearly all actives show AC50 up to about 26 µM.

test: viability loss in pontine glioma line – cell-based, SU-DIPG-XXV, MIPE5.0, CellTiter-Glo, qHTS, dose response (AID 1347065); settings: CellTiter-Glo ATP luminescence;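 further: cells exposed to compound for 48 hours before ATP readout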

Row | Structure (SMILES) | AC50 | outcome
1 | COc1cc2c(NC3CCN(C(C)C)CC3)nc(C3CCCCC3)nc2cc1OCCCN1CCCC1 | 20.9 µM (active) | 
2 | CCN1CCC(n2cc(CNc3cc(Cl)c4ncc(C#N)c(Nc5ccc(F)c(Cl)c5)c4c3)nn2)CC1 | 23.5 µM (active) | 
3 | CC(C)C[C@H](NC(=O)CNC(=O)c1cc(Cl)ccc1Cl)B(O)O | 0.0833 µM (active) | 
4 | CCc1ccc(C(=O)Nc2cc(CN3CCN(C)CC3)cc(C(F)(F)F)c2)cc1C#Cc1cnc2ccnn2c1 | 11.8 µM (active) | 
5 | CC1(C)CCC(c2ccc(Cl)cc2)=C(CN2CCN(c3ccc(C(=O)NS(=O)(=O)c4ccc(N[C@H](CCN5CCOCC5)CSc5ccccc5)c(S(=O)(=O)C(F)(F)F)c4)cc3)CC2)C1 | 0.148 µM (active) | 
6 | C#Cc1cccc(Nc2ncnc3cc(OCCOC)c(OCCO)cc23)c1 | 7.42 µM (active) | 
7 | CC(C)CC(=O)Nc1n[nH]c2c1CN(C(=O)C1CCN(C)CC1)C2(C)C | 10.5 µM (active) | 
8 | CCOC(CN1C(=O)[C@](CC(=O)Nc2ccc(C)cc2)(NC(=O)Nc2ccc(C)cc2)c2ccccc21)OCC | 18.6 µM (active) | 
9 | CNC(=O)Nc1ccc(-c2nc(N3CC4CCC(C3)O4)c3cnn(C4CCC5(CC4)OCCO5)c3n2)cc1 | 0.332 µM (active) | 
10 | C=CCn1c(=O)c2cnc(Nc3ccc(N4CCN(C)CC4)cc3)nc2n1-c1cccc(C(C)(C)O)n1 | 1.05 µM (active) | 
11 | CS[C@H]1SC[C@@H]2C(=O)N(C)[C@H](C(C)C)C(=O)OC[C@H](NC(=O)c3cnc4ccccc4n3)C(=O)N[C@H](C)C(=O)N(C)[C@H]1C(=O)N(C)[C@H](C(C)C)C(=O)OC[C@H](NC(=O)c1cnc3ccccc3n1)C(=O)N[C@H](C)C(=O)N2C | 0.00296 µM (active) | 
12 | CC(C)c1cnn2c(NCc3ccccc3)cc(N[C@@H](CO)[C@H](O)CO)nc12 | 0.235 µM (active) | 
13 | COc1ccc(F)c(F)c1C(=O)c1cnc(NC2CCN(S(C)(=O)=O)CC2)nc1N | 2.09 µM (active) | 
14 | C[C@H]1[C@H](OC(=O)CCC(=O)O)O[C@@H]2O[C@@]3(C)CC[C@H]4[C@H](C)CC[C@@H]1[C@@]24OO3 | 13.2 µM (active) | 
15 | O=C1NC(=O)C(c2cnc3ccccn23)=C1c1cn2c3c(cccc13)CN(C(=O)N1CCOCC1)CC2 | 11.8 µM (active) | 
16 | Cc1ccc(S(=O)(=O)OCC(=O)Nc2ccc(C(=O)O)c(O)c2)cc1 |  | inactive
17 | CC/C(=C(/c1ccc(O)cc1)c1ccc(OCCNC)cc1)c1ccccc1 | 3.32 µM (active) | 
18 | CC(=O)OCC(=O)[C@@]1(O)[C@H](C)C[C@H]2[C@@H]3C=C(C)C4=Cc5c(cnn5-c5ccccc5)C[C@]4(C)[C@H]3[C@@H](O)C[C@@]21C | 23.5 µM (active) | 
19 | O=C(NC1CCNCC1)c1[nH]ncc1NC(=O)c1c(Cl)cccc1Cl | 7.42 µM (active) | 
20 | CN(C)CCN1C(=O)c2cccc3cc(N)cc(c23)C1=O | 18.6 µM (active) | 
21 | CC(C)C[C@H](NC(=O)CNC(=O)c1cc(Cl)ccc1Cl)B1OC(=O)CC(CC(=O)O)(C(=O)O)O1 (some centres undefined) | 0.0833 µM (active) | 
22 | CC(C)(C)c1cc(C(C)(C)C)c(NC(=O)c2c[nH]c3ccccc3c2=O)cc1O | 10.5 µM (active) | 

test: growth inhibition of DIPG cells – cell-based, MIPE4.0 library, CellTiter-Glo luminescence, qHTS (AID 1347066; cut-off not given, nearly all actives have AC50 up to about 30 µM;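 further: cells exposed to compound for 48 hours before readout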); settings: SU-DIPG-VI viability, CellTiter-Glo ATP luminescence

Row | Structure (SMILES) | AC50 | outcome
23 | CC(C)c1cnn2c(NCc3ccccc3)cc(NCCCCCCN)nc12 | 23.5 µM (active) | 
24 | COC[C@H](NC(=O)c1cnc(C)s1)C(=O)N[C@@H](COC)C(=O)N[C@@H](Cc1ccccc1)C(=O)[C@@]1(C)CO1 | 0.332 µM (active) | 
25 | CCN(CC)CCCCNc1nc2cc(Cl)c(Cl)cc2nc1-c1ccc(-c2cccs2)s1 | 14.8 µM (active) | 
26 | C[C@]1(c2nc3c(C(N)=O)cccc3[nH]2)CCCN1 |  | inactive
27 | NC(=O)N1CCC(CC(=O)N2CCC([C@H]3c4ncc(Br)cc4CCc4cc(Cl)cc(Br)c43)CC2)CC1 | 16.6 µM (active) | 
28 | O=C1NCCc2[nH]c(-c3ccncc3)cc21 |  | inactive
29 | CNC(=O)c1ccc(N2C(=S)N(c3ccc(C#N)c(C(F)(F)F)c3)C(=O)C2(C)C)cc1F |  | inactive
30 | Cn1cncc1[C@@](N)(c1ccc(Cl)cc1)c1ccc2c(c1)c(-c1cccc(Cl)c1)cc(=O)n2C | 18.7 µM (active) | 
31 | CCN1CCC(n2cc(CNc3cc(Cl)c4ncc(C#N)c(Nc5ccc(F)c(Cl)c5)c4c3)nn2)CC1 | 16.6 µM (active) | 
32 | CCc1ccc(C(=O)Nc2cc(CN3CCN(C)CC3)cc(C(F)(F)F)c2)cc1C#Cc1cnc2ccnn2c1 | 16.6 µM (active) | 
33 | CC1(C)CCC(c2ccc(Cl)cc2)=C(CN2CCN(c3ccc(C(=O)NS(=O)(=O)c4ccc(N[C@H](CCN5CCOCC5)CSc5ccccc5)c(S(=O)(=O)C(F)(F)F)c4)cc3)CC2)C1 | 0.59 µM (active) | 
34 | C#Cc1cccc(Nc2ncnc3cc(OCCOC)c(OCCO)cc23)c1 |  | inactive
35 | O=C(O)[C@H](Cc1c[nH]c2ccccc12)N1C(=O)c2ccccc2C1=O |  | inactive
36 | COc1ccc(F)c(F)c1C(=O)c1cnc(NC2CCN(S(C)(=O)=O)CC2)nc1N |  | inactive
37 | C[C@H]1[C@H](OC(=O)CCC(=O)O)O[C@@H]2O[C@@]3(C)CC[C@H]4[C@H](C)CC[C@@H]1[C@@]24OO3 |  | inactive
38 | Cc1ccc(S(=O)(=O)OCC(=O)Nc2ccc(C(=O)O)c(O)c2)cc1 |  | inactive
39 | CC/C(=C(/c1ccc(O)cc1)c1ccc(OCCNC)cc1)c1ccccc1 | 26.4 µM (active) | 
40 | CC(=O)OCC(=O)[C@@]1(O)[C@H](C)C[C@H]2[C@@H]3C=C(C)C4=Cc5c(cnn5-c5ccccc5)C[C@]4(C)[C@H]3[C@@H](O)C[C@@]21C | 26.4 µM (active) | 
41 | O=C(NC1CCNCC1)c1[nH]ncc1NC(=O)c1c(Cl)cccc1Cl |  | inactive
42 | NCC(=O)Nc1ccc(-n2nc(C(F)(F)F)cc2-c2ccc3c(ccc4ccccc43)c2)cc1 | 20.9 µM (active) | 
43 | CC(C)(C)c1cc(C(C)(C)C)c(NC(=O)c2c[nH]c3ccccc3c2=O)cc1O |  | inactive
44 | CCCCCCCCCCCC(CC1OC(=O)C1CCCCCC)OC(=O)C(CC(C)C)NC=O (centres undefined) |  | inactive
